ERK EGF inh: inhibitors of EGF-stimulated ERK signaling pathway | HEK293-V1b, EGF-stimulated phospho-ERK AlphaScreen | Potency, µM (top dose mostly 11.5 µM), for the others: at the highest dose activity change, negative = inhibition, most hits filed as inhibitors | actives 0.41% (n = 130,000) | AID 1454; active means well fitted inhibition curve with a large enough effect;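 further: plate controls were stimulated vehicle wells for no effect and unstimulated vehicle basal for full effect; nearly all actives have a fitted effect of over 55% in size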
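After overnight plating in 1% FBS, HEK293-V1b cells received test compound for half an hour, then a 5 min pulse of EGF (25 nM); ERK phosphorylation in lysates was read by bead-based AlphaScreen.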
An asterisk follows results filed as active; [ ] = another dose, or the depositor's remark. This excerpt belongs to a sample that is enriched for hits. Potency means the concentration at half of the fitted maximal effect.

SMILES	ERK EGF inh
COc1ccc2c(c1)C(=O)[C@@H](OC(=O)NC1CCCC1)[C@H](c1ccc(OC)c(Br)c1)O2	-4.7%
O=[N+]([O-])c1ccc(N/N=C2\CC3CC=CC23)c([N+](=O)[O-])c1 (stereo not drawn)	14.1µM*
COc1ccc(/C=C\C(=O)Nc2ccccc2C(=O)O)cc1OC	-18.6%
CC1CCC(C(C)C)C(OC(=O)C2=C3c4ccccc4S(=O)(=O)N3CC2)C1 (stereo not drawn)	3.1%
NCCCCCCNS(=O)(=O)c1ccc2c(Cl)cccc2c1	-21.3%
CCOC(=O)CNC(=O)O[C@@H]1C(=O)c2cc(Br)ccc2O[C@H]1c1ccc2c(c1)OCO2	-13.9%
Cc1ccc(S(=O)(=O)N2c3ccccc3-c3c(ssc3=S)C2(C)C)cc1	12.6µM*
CC/C=C\C/C=C\C/C=C\C/C=C\C/C=C\C/C=C\CCC(=O)NCCO	-8.6%
CCn1cnc2c(oc3ccccc32)c1=O	-3.0%
C[C@@H]1C(=O)O[C@H]2[C@@H](O)[C@@]34[C@H]5CC(C(C)(C)C)[C@]36[C@@H](OC(=O)[C@@H]6O)O[C@@]4(C(=O)O5)[C@@]12O (stereo partly drawn)	-12.4%
O=C1c2cccc3c(N4CCCCC4)ccc(c23)C(=O)N1c1ccccc1O	-0.4%
Cc1ccc(NC(=O)CCn2nc([N+](=O)[O-])cc2C)nc1	13.6%
COCCOc1ccc(C(F)(F)F)cc1NC(=O)c1ccc(F)cc1	-1.8%
COc1ncc2nc(-c3ccc(F)cc3)c(=O)n(CCC#N)c2n1	-0.1%
O=C1ON=C(c2ccccc2)/C1=C/c1ccco1	3.4%
Nc1cnn(Cc2ccccc2F)c1	-15.2%
O=Cc1s/c(=N\S(=O)(=O)c2ccccc2)n(CCCCl)c1Cl	22.4µM*
CC(C)(C)C(=O)NC(c1ccc(Cl)cc1)[C@]1(C)C[C@H]1C1CCCCC1 (stereo partly drawn)	0.3%
COC(=O)[C@@]1(Cc2ccc(F)cc2)[C@H]2c3cc(C(=O)N4CCCC4)n(CCc4c[nH]c5cc(F)ccc45)c3C[C@H]2CN1C(=O)c1ccccc1	12.9%
CC1=NN(c2ccccc2)C(=O)/C1=C\c1cn(C)c2ccccc12	14.1µM*
CC(=O)CCOC1CCCCO1 (stereo not drawn)	1.2%
CN(C)C(=O)c1ccc(-c2ccc3ncnc(NCc4cccnc4)c3c2)cc1	29.0%
CCOc1ccc(/C(O)=C2/C(=O)C(=O)N(c3ncccn3)C2c2ccc(C)cc2)cc1 (stereo not drawn)	-3.9%[57.5 µM]
COc1ccc(CNc2ncnc3cc(Cl)ccc23)cc1	-11.5%
CCCCC[C@H](O)/C=C/[C@@H]1[C@H](C/C=C\CCCC(=O)O)[C@@H](O)C[C@H]1O	9.4%
SMILES	ERK EGF inh
CN(C)c1ccc(C(=S)Nc2ccccc2)cc1	5.7%
C(=N\N1CCN(Cc2ccccc2)CC1)/c1cccnc1	3.7%
COc1ccc(NC(=O)Nc2cnccn2)cc1	2.5%[57.5 µM]
CCCCCCCCCCCCCCC/C=C/[C@@H](O)[C@H](NC(=O)CCCCCCCCCCCCC)OC (tested in a mixture with another compound)	7.4%
COc1cc(NC(=O)c2cccc(Br)c2)nc(OC)n1	3.7%
O=C1c2cccc3cccc(c23)N1Cc1ccc(F)cc1	-3.3%
Cn1cccc1C(=O)N1CCC2(CC1)CCN(C(c1ccccc1)c1ccccc1)CC2	-0.5%
Cc1[nH]n(-c2ccccc2)c(=O)c1N=Nc1ccc2c(c1)OCCO2	12.6µM*
CC(C)=CCc1c(O)cc2occ(-c3ccc4c(c3)OCO4)c(=O)c2c1O	22.4µM*
CCCn1c(=O)c2[nH]c(-c3ccccc3)nc2n(CCC)c1=O	-13.2%
COc1ccc(Nc2oc(-c3ccc(OC)cc3)nc2C#N)cc1	-2.6%[57.5 µM]
C[C@H]1CC[C@@H]2N(C1)C[C@H]1[C@@H]3C[C@H]4[C@@H](C/C(=N\O)[C@H]5C[C@@H](O)CC[C@@]54C)[C@@H]3CC[C@H]1[C@]2(C)O	-12.1%
CC1=NN(c2ccccc2)C(=O)/C1=C/N(C)C	7.8%[57.5 µM]
CC(C)(C)OC(=O)NCCCC[C@H](NC(=O)c1nc[nH]c1C(=O)N1CCN(c2ccccc2)CC1)C(=O)OC(C)(C)C	2.7%[57.5 µM]
C=C[C@@H]1CN2CC[C@@H]1C[C@@H]2[C@@H](O)c1ccnc2ccc(OC)cc12	-14.6%
CC(=O)CCn1cnc([N+](=O)[O-])n1	6.8%
CCCCCC1C(=O)CCC1CC(=O)OC (stereo not drawn)	25.2%
N#Cc1ccc(NC(=O)Nc2ccc(Oc3ccc(NC(=O)Nc4ccc(C#N)cc4)cc3)cc2)cc1	31.6µM*
CC1=NN(c2ccccc2)C(=O)/C1=C/C=C/c1ccc(N(C)C)cc1	7.08µM*
CCN1/C(=N\N)c2cccc3cccc1c23	12.6µM*
CS(=O)(=O)n1nc(-c2ccc(Cl)cc2)nc1N	-5.2%
CCCC[C@@H]1C[C@H]1C(NC(=O)c1cccnc1)c1ccc(Cl)cc1 (stereo partly drawn)	0.3%
Cc1onc(-c2c(F)cccc2Cl)c1C(=O)NC(=S)NC1CCS(=O)(=O)C1 (stereo not drawn)	-6.3%
O=C(c1cc(C(F)(F)F)cc(C(F)(F)F)c1)N1CCC[C@@]2(CCN(c3ccncc3)C2)C1	5.9%
FC(F)(F)c1ccc(C2[C@H]3CN(Cc4cccnc4)[C@H](c4ccccc4)C34CC2(c2ccccc2)C4)cc1 (stereo partly drawn)	8.9%
SMILES	ERK EGF inh
O=C(O)c1cccc(Nc2ncnc3sccc23)c1	-2.4%
COC(=O)c1ccc(C(/C=C/[C@@H](C)C(=O)NCc2cc(C)n(C)n2)NC(=O)OCc2ccccc2)cc1 (stereo partly drawn)	4.6%
CC(C)C[C@@H](CC(=O)N[C@@H](CCC(=O)O)CC(=O)O)NC(=O)[C@@H]1CCCC[C@H]1NC(=O)C[C@@H](NC(=O)C[C@H](Cc1ccccc1)NC(=O)[C@@H]1CCCC[C@H]1N)C(C)C	-10.7%
C=C(C(=O)C(C)(C)O)C(O)c1ccc([N+](=O)[O-])cc1 (stereo not drawn)	0.3%
CC1=CC(=O)c2ccccc2C1=O	-13.4%
CS(=O)(=O)Nc1cccc(-c2nc(NCCN3CCOCC3)c3ccccc3n2)c1	16.5%
C[C@H](NC(=O)c1nc[nH]c1C(=O)N[C@@H](Cc1ccccc1)C(=O)OCc1ccccc1)c1ccccc1	-7.9%[57.5 µM]
CC(=O)OC1CC2C(C)(C)CCC(=O)[C@@]2(C)C2CC[C@@]3(C)C(c4ccoc4)OC(=O)C4OC43[C@]12C (stereo partly drawn)	10.1%
CCOC(=O)CC1=NN(c2ccccc2)C(=O)C1	-2.5%
CC(C)C[C@@H](CC(=O)N[C@@H](CCC(=O)O)CC(=O)O)NC(=O)[C@@H]1CNCC[C@H]1NC(=O)C[C@@H](NC(=O)C[C@H](CO)NC(=O)[C@@H]1CNCC[C@H]1N)C(C)C	4.3%
CCOc1ccc2[nH]c3c(N4CCC5(CC4)OCCO5)ncnc3c2c1	0.4%[57.5 µM]
CN(C)c1ccc(NC(=S)c2ccccn2)cc1	20µM*
COC(=O)C1C(O)CC[C@H]2CN3CCc4c([nH]c5ccccc45)C3C[C@H]12 (stereo partly drawn)	22.4%
COc1ccc(-c2nc(C#N)c(NCCc3ccccc3)o2)cc1	28.2µM*
CN(C)C(=O)c1ccc(-c2nc(NCc3cccs3)c3ccccc3n2)cc1	10.1%
Cc1ccc(N/C(=N/S(=O)(=O)c2cccs2)c2ccccc2)c(C)c1	3.5%
COc1ccc(O)c(C(=O)/C=C/c2cc3ccccc3o2)c1	25.1µM*
COc1ccc(OCCn2nnc(-c3ccc(Cl)cc3)n2)cc1	3.6%
O=C(Nc1ccc(S(=O)(=O)N2CCCC2)cc1)c1ccc(OCC2CCCO2)cc1 (stereo not drawn)	-0.8%
COc1cccc(NC(=O)c2cccc(C)c2[N+](=O)[O-])c1	0.9%
CS(=O)(=O)Nc1c(O)ccc2c1CCC[C@H]2C1=NCCN1	1.3%
CCN(CC)c1ccc(/C=N/N2CCN(Cc3ccccc3)CC2)cc1	28.2µM*
CN1C(=O)C(CC(=O)Nc2ccc(F)cc2)N(NC(=O)c2cccc(F)c2)C1=S (stereo not drawn)	-6.2%[57.5 µM]
Cc1cccc(Nc2nc3ccccc3n3nnnc23)c1	-3.7%
CN(C)c1ccc(-c2cc(NCc3ccccc3)ncn2)cc1	34.5%
CN(C(=O)COc1ccccc1C(=O)NCCOc1ccccc1)c1ccccc1	31.6µM*
COc1ccc(C(=O)NCCN2CCOCC2)cc1OC	-8.9%
C=C(N(C)C)[C@]1(C)C[C@H]1[C@H](NC(=O)CNC(=O)OCc1ccccc1)c1ccccc1	1.4%
O=[N+]([O-])c1c(Nc2ccccn2)cc(Cl)c2nonc12	14.1µM*
COCCOc1ccc(C(F)(F)F)cc1NC(=O)c1ccccc1	-3.3%
